# In PubChem BioAssay AID1159580 (chemical genetic matrix, 2015):
# About 2,000 (36%) of roughly 5,500 compounds were called active. Roughly 18% stayed inconclusive and do not appear here. Some of the results follow. A number with no mark means an inactive call. Cut-off read from the data, not from the text of the source: active = normalized growth mostly below about 0.91 (no sharp cut-off); inconclusive = no clear call, values can overlap the other calls; inactive = mostly above about 0.92.
# Test: chemical genetic growth profiling, strain panel (AID 1159580);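 note: tested at 20 µM; growth read once vehicle control cultures reached saturation at 30 °C; 1 = growth at the plate median or of vehicle wells; lower values mean less growth of the strain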
# Conditions: S. cerevisiae deletion strains, growth OD
# [1] = locus YAL013W, strain DEP1, hits give low values
# [2] = locus YAL040C, strain CLN3, hits give low values
# [3] = locus YDR150W, strain NUM1, hits give low values
# [4] = locus YDR363W, strain ESC2, hits give low values
# [5] = locus YER002W, strain NOP16, hits give low values
# [6] = locus YGR078C, strain PAC10, hits give low values
# [7] = locus YJR075W, strain HOC1, hits give low values
# [8] = locus YNL175C, strain NOP13, hits give low values
# [9] = locus YNL197C, strain WHI3, hits give low values
# [10] = locus YNL224C, strain SQS1, hits give low values
# [11] = locus YNL322C, strain KRE1, hits give low values
# [12] = locus YOR083W, strain WHI5 (second series), hits give low values
# [13] = locus YPL055C, strain LGE1, hits give low values
# [14] = locus YCL061C, strain MRC1 (second series), hits give low values
# [15] = locus YNL153C, strain GIM3, hits give low values
smiles,measurement,setting,value
S=C(S)N1CCCC1,normalized growth,[1],0.676 (active)
same,normalized growth,[2],1
same,normalized growth,[3],0.634 (active)
same,normalized growth,[4],0.804 (active)
same,normalized growth,[5],0.992
same,normalized growth,[6],0.977
same,normalized growth,[7],0.52 (active)
same,normalized growth,[8],0.98
same,normalized growth,[9],0.409 (active)
same,normalized growth,[10],0.966
same,normalized growth,[11],0.916
same,normalized growth,[12],0.175 (active)
same,normalized growth,[13],0.454 (active)
same,normalized growth,"locus YPL241C, strain CIN2, hits give low values",0.943 (active)
Fc1ccc(Nc2nc(-c3ccc(F)c(F)c3)cs2)c(F)c1,normalized growth,"locus YAR019C, strain CDC15, hits give low values",0.14 (active)
same,normalized growth,"locus YBL105C, strain PKC1, hits give low values",0.104 (active)
same,normalized growth,"locus YBR135W, strain CKS1, hits give low values",0.0961 (active)
same,normalized growth,"locus YBR136W, strain MEC1, hits give low values",0.0962 (active)
same,normalized growth,"locus YBR160W, strain CDC28, hits give low values",0.12 (active)
same,normalized growth,"locus YDL017W, strain CDC7, hits give low values",0.128 (active)
same,normalized growth,"locus YDL028C, strain MPS1, hits give low values",0.104 (active)
same,normalized growth,"locus YDL101C, strain DUN1, hits give low values",0.282 (active)
same,normalized growth,"locus YDL108W, strain KIN28, hits give low values",0.132 (active)
same,normalized growth,"locus YDL132W, strain cdc53, hits give low values",0.0939 (active)
same,normalized growth,"locus YDL214C, strain PRR2, hits give low values",0.182 (active)
same,normalized growth,"locus YDR052C, strain DBF4, hits give low values",0.181 (active)
same,normalized growth,"locus YDR054C, strain cdc34, hits give low values",0.094 (active)
same,normalized growth,"locus YDR226W, strain ADK1, hits give low values",0.107 (active)
same,normalized growth,"locus YDR477W, strain SNF1, hits give low values",0.102 (active)
same,normalized growth,"locus YER123W, strain YCK3, hits give low values",0.173 (active)
same,normalized growth,"locus YER133W, strain GLC7, hits give low values",0.17 (active)
same,normalized growth,"locus YFL009W, strain cdc4, hits give low values",0.0952 (active)
same,normalized growth,"locus YFL029C, strain CAK1, hits give low values",0.0895 (active)
same,normalized growth,"locus YFR003C, strain YPI1, hits give low values",0.105 (active)
same,normalized growth,"locus YFR019W, strain FAB1, hits give low values",0.102 (active)
same,normalized growth,"locus YFR028C, strain CDC14, hits give low values",0.0972 (active)
same,normalized growth,"locus YGR040W, strain KSS1, hits give low values",0.102 (active)
same,normalized growth,"locus YGR052W, strain FMP48, hits give low values",0.144 (active)
same,normalized growth,"locus YGR092W, strain DBF2, hits give low values",0.11 (active)
same,normalized growth,"locus YHR030C, strain SLT2, hits give low values",0.141 (active)
same,normalized growth,"locus YHR079C, strain IRE1, hits give low values",0.158 (active)
same,normalized growth,"locus YHR082C, strain KSP1, hits give low values",0.155 (active)
same,normalized growth,"locus YHR205W, strain SCH9, hits give low values",0.000718 (active)
same,normalized growth,"locus YIL147C, strain SLN1, hits give low values",0.133 (active)
same,normalized growth,"locus YJL095W, strain BCK1, hits give low values",0.133 (active)
same,normalized growth,"locus YJL128C, strain PBS2, hits give low values",0.0972 (active)
same,normalized growth,"locus YJL157C, strain FAR1, hits give low values",0.199 (active)
same,normalized growth,"locus YJR016C, strain ILV3, hits give low values",0.0878 (active)
same,normalized growth,"locus YJR066W, strain TOR1 (second series), hits give low values",0.0987 (active)
same,normalized growth,"locus YJR066W, strain TOR1, hits give low values",0.111 (active)
same,normalized growth,"locus YKL048C, strain ELM1, hits give low values",0.145 (active)
same,normalized growth,"locus YKL067W, strain YNK1, hits give low values",0.182 (active)
same,normalized growth,"locus YKL101W, strain HSL1, hits give low values",0.132 (active)
same,normalized growth,"locus YKL193C, strain SDS22, hits give low values",0.0966 (active)
same,normalized growth,"locus YKL203C, strain TOR2, hits give low values",0.104 (active)
same,normalized growth,"locus YLR113W, strain HOG1, hits give low values",0.189 (active)
same,normalized growth,"locus YLR133W, strain CKI1, hits give low values",0.0955 (active)
same,normalized growth,"locus YLR403W, strain SFP1, hits give low values",0.0012 (active)
same,normalized growth,"locus YML070W, strain DAK1, hits give low values",0.113 (active)
same,normalized growth,"locus YMR001C, strain CDC5, hits give low values",0.0929 (active)
same,normalized growth,"locus YMR205C, strain PFK2 (second series), hits give low values",0.0941 (active)
same,normalized growth,"locus YMR277W, strain FCP1, hits give low values",0.0934 (active)
same,normalized growth,"locus YNL006W, strain LST8, hits give low values",0.106 (active)
same,normalized growth,"locus YNL020C, strain ARK1, hits give low values",0.107 (active)
same,normalized growth,"locus YNL161W, strain CBK1, hits give low values",0.475 (active)
same,normalized growth,"locus YNL183C, strain NPR1, hits give low values",0.155 (active)
same,normalized growth,"locus YNL207W, strain RIO2, hits give low values",0.114 (active)
same,normalized growth,"locus YNL222W, strain SSU72, hits give low values",0.101 (active)
same,normalized growth,"locus YNL307C, strain MCK1 (second series), hits give low values",0.117 (active)
same,normalized growth,"locus YOL078W, strain AVO1, hits give low values",0.092 (active)
same,normalized growth,"locus YOL136C, strain PFK27, hits give low values",0.197 (active)
same,normalized growth,"locus YOR061W, strain CKA2, hits give low values",0.102 (active)
same,normalized growth,"locus YOR119C, strain RIO1, hits give low values",0.107 (active)
same,normalized growth,"locus YOR231W, strain MKK1, hits give low values",0.169 (active)
same,normalized growth,"locus YOR329C, strain SCD5, hits give low values",0.117 (active)
same,normalized growth,"locus YPL031C, strain PHO85, hits give low values",0.114 (active)
same,normalized growth,"locus YPL153C, strain RAD53, hits give low values",0.116 (active)
same,normalized growth,"locus YPL204W, strain HRR25, hits give low values",0.104 (active)
same,normalized growth,"locus YPL209C, strain IPL1, hits give low values",0.0912 (active)
same,normalized growth,"locus YPL256C, strain CLN2, hits give low values",0.179 (active)
same,normalized growth,"locus YPR025C, strain CCL1, hits give low values",0.0957 (active)
same,normalized growth,"locus YPR106W, strain ISR1, hits give low values",0.099 (active)
same,normalized growth,"locus YPR111W, strain DBF20, hits give low values",0.101 (active)
same,normalized growth,"strain NNK1, hits give low values",0.114 (active)
same,normalized growth,"strain TSCII, hits give low values",0.106 (active)
N[C@@H](CCCC(=O)O)C(=O)O,normalized growth,[1],1.01
same,normalized growth,[2],1.08
same,normalized growth,[14],1.01
same,normalized growth,[4],1.02
same,normalized growth,[5],0.981
same,normalized growth,[6],1.01
same,normalized growth,[7],1.01
same,normalized growth,"locus YMR263W, strain SAP30, hits give low values",1
same,normalized growth,[15],1.02
same,normalized growth,[8],1
same,normalized growth,[9],1.03
same,normalized growth,[10],0.988
same,normalized growth,[11],1.02
same,normalized growth,[12],0.993
same,normalized growth,[13],0.988
C[N+](C)(C)CC#CCN1CCCC1=O,normalized growth,[2],0.99
same,normalized growth,[14],0.996
same,normalized growth,[3],1.01
same,normalized growth,[4],1
same,normalized growth,[5],0.985
same,normalized growth,[6],0.991
same,normalized growth,"locus YMR307W, strain GAS1, hits give low values",1.01
same,normalized growth,[15],0.994
same,normalized growth,[8],0.996
same,normalized growth,[9],0.996
same,normalized growth,[10],0.996
same,normalized growth,[11],1
same,normalized growth,[12],1.01
